Bioassay records from PubChem BioAssay.
Hits are enriched below; roughly 4.4% of the tested compounds scored in any of these assays.
ALOX12 inhib – inhibitors of human 12-lipoxygenase (ALOX12) | P18054 | purified 12-hLO, xylenol orange hydroperoxide absorbance | Potency, µM (highest dose often 57.1 µM), usual class: inhibitors | hit rate 0.12% among 150,000 | AID 1452; note: nearly all actives have a fitted effect of over 55% in size
Target sequence (P18054 whole entry, looked up): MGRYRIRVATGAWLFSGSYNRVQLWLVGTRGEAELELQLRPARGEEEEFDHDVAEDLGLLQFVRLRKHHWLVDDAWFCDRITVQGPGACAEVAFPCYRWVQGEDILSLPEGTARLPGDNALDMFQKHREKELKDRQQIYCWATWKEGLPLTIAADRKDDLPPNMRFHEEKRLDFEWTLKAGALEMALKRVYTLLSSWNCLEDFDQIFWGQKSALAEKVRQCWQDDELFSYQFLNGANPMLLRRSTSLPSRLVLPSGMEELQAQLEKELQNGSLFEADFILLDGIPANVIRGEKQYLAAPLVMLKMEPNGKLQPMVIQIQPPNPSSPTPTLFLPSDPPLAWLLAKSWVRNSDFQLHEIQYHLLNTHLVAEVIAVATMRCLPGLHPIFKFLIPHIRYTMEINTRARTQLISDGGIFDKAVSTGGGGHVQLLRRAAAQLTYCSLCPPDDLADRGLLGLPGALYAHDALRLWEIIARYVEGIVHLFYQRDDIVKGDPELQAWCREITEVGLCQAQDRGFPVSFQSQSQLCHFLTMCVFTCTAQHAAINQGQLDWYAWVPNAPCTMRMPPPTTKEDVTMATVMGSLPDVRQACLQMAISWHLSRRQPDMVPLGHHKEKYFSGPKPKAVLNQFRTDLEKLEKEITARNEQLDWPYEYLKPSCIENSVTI
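Purified human 12hLO (150 nM), preincubated 15 min with compound, then 40 uM arachidonic acid for 30 min, room temperature, Hepes pH 7.0 with 0.01% Triton X-100. Hydroperoxide detected by ferrous iron/xylenol orange; 573/405 nm absorbance ratio gives reaction progress.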
p53ts 32C tox – p53ts cell cytotoxicity, permissive temperature; H1299-p53A138V at 32C, ATP luminescence viability, 24 h; AID 924; Potency, µM (top dose mostly 46.1 µM), actives largely listed as cytotoxic; hit rate 0.93% among 130,000; note: nearly all actives have a fitted effect of over 55% in size
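H1299-p53 A138V cells (temperature-sensitive p53) exposed 24 h to up to 46 uM compound at 32C, where p53 is wild-type in conformation. Viability read as ATP luminescence and normalised to DMSO and 100 uM tamoxifen. AC50 fitted with the Hill equation.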
p53ts 39C kill – kills p53ts cells at the nonpermissive temperature | H1299-p53A138V viability at 39C, ATP luminescence, 24 h | hit rate 1.5% among 130,000 | AID 902 | Potency, µM (titrated, usually from 46.1 µM), usual class: cytotoxic; note: nearly all actives have a fitted effect of over 55% in size
HPGD block – blocks human HPGD enzyme activity; purified HPGD, NADH fluorescence kinetic, PGE2 substrate; hit rate 4.3% among 150,000; AID 894; Potency, µM, most hits filed as inhibitors; active = well fitted inhibition curve with a large enough effect, not every such curve was filed as active; inconclusive = small, poorly fitted or top-dose-only effect, or another doubt; inactive = no such curve, though single readings can be large or run the other way
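20 nM HPGD preincubated 15 min at room temperature with compound in 50 mM Tris-HCl pH 8, 0.01% Tween 20. Started with 1 mM NAD+ and 30 uM prostaglandin E2; NADH fluorescence (360/450 nm) read 5 times over 30-s intervals, last minus first.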
Numbers stand for hits; [ ] = remark or other dose. Unless noted, calls come from the whole dose curve; as a rule, active = well fitted curve in the direction sought with a large enough effect; inconclusive = small, poorly fitted or top-dose-only effect, or another doubt; inactive = no such curve, though single readings can be large; an effect the other way counts as inactive or inconclusive.

For O=[N+]([O-])c1ccc(Cl)c(/C=N/n2c(COc3ccccc3)n[nH]c2=S)c1 the results were ALOX12 inhib inactive and HPGD block 8.9µM.
COc1ccccc1NC(=O)CSc1nnc(-c2ccc(C)cc2)o1 was read as ALOX12 inhib inactive, p53ts 32C tox 7.9µM, p53ts 39C kill 6.3µM and HPGD block inactive.
For O=C(NCc1ccco1)c1cnn2c1NC(c1ccc(Br)cc1)CC2C(F)(F)F (stereo not drawn) the results were ALOX12 inhib inactive, p53ts 32C tox inactive, p53ts 39C kill inactive and HPGD block inactive.
`CCc1ccccc1-n1nnc(-c2nc(-c3ccccc3F)no2)c1C` gave p53ts 32C tox inactive and p53ts 39C kill inactive.
For Cc1ccc(NCCC(=O)c2ccc(Br)cc2)cc1 the results were ALOX12 inhib inactive and HPGD block inactive.
For CC(C)(C)OC(=O)N1CCC(c2c(C(=O)NCCN3CCC(Cc4ccccc4)CC3)cnn2-c2ccc(F)cc2)CC1 the results were p53ts 32C tox inconclusive and p53ts 39C kill 25µM.
For Fc1ccc(-n2ncc3c(NCCCn4ccnc4)ncnc32)cc1 the results were p53ts 32C tox inactive and p53ts 39C kill inconclusive.
Screening Nc1ccc2nc(SCc3ccc([N+](=O)[O-])cc3)sc2c1 returned ALOX12 inhib inactive and HPGD block inactive.
`CCN1CCN(c2cc(C)c3cc(NC(=O)/C=C/c4cccc(Cl)c4)ccc3n2)CC1` gave p53ts 32C tox inconclusive and p53ts 39C kill 3.2µM.
Cc1ccc(C(=O)N2CCCC2)cc1Br was read as ALOX12 inhib inactive and HPGD block 20µM.
`COc1ccc(S(=O)(=O)NCCSCc2ccccc2C)cc1Br` gave ALOX12 inhib inactive and HPGD block 28.2µM.
Screening CCOCC(=O)Nc1cccc(NC(C)=O)c1 returned ALOX12 inhib inactive, p53ts 32C tox inactive, p53ts 39C kill inactive and HPGD block inactive.
CCOc1ccc(C(=O)Nc2cc(-c3cn4cccnc4n3)ccc2C)cc1OCC was read as p53ts 32C tox inactive and p53ts 39C kill inactive.
COc1ccc(Cl)cc1Nc1cc(C)nc2nc(C)nn12 was read as ALOX12 inhib inactive, p53ts 32C tox inactive, p53ts 39C kill inactive and HPGD block 3.5µM.
Screening CCN(CC)C(=O)c1sc2c(c1C)c(=O)n(-c1ccccc1)c(=O)n2CC(=O)N(CC)c1cccc(C)c1 returned p53ts 32C tox inactive and p53ts 39C kill inactive.
`Cc1ccc(CNC(=O)c2cc3c(s2)-c2c(C)cccc2OC3)cc1` gave p53ts 32C tox inactive and p53ts 39C kill inconclusive.
`Cc1ccc(/C(N)=N/OC(=O)c2ccc(C)cc2Cl)cc1` gave ALOX12 inhib inactive and HPGD block inconclusive.
For COCCCNC(=O)CCCC(=O)NCCCOC the results were ALOX12 inhib inactive, p53ts 32C tox inactive, p53ts 39C kill inactive and HPGD block inactive.
CC(C)Oc1ccc(C(=O)N2CCCc3ccccc32)cc1 was read as ALOX12 inhib inactive, p53ts 32C tox inactive, p53ts 39C kill inactive and HPGD block 22µM.
Screening COc1ccc([N+](=O)[O-])cc1NC(=O)C(C)OC(=O)/C=C/c1ccco1 (stereo not drawn) returned ALOX12 inhib inactive and HPGD block 28µM.
`CC(C)CNC(=O)C1CCN(c2ccc(S(=O)(=O)N3CCOCC3)cc2Cl)CC1` gave ALOX12 inhib inactive, p53ts 32C tox inactive, p53ts 39C kill inactive and HPGD block 16µM.
Screening Cc1nn(-c2cccc3cccnc23)c(=O)c2ccccc12 returned ALOX12 inhib inactive and HPGD block inactive.
`O=c1[nH]n(-c2ccc(Cl)cc2)c2ncccc12` gave ALOX12 inhib inactive and HPGD block 11µM.
For CCC(C)C(=O)N1CCc2cc(-c3csc(N)n3)ccc21 (stereo not drawn) the results were ALOX12 inhib inactive, p53ts 32C tox 10µM, p53ts 39C kill 13µM and HPGD block inactive.
Screening O=C(Nc1cccc(-c2cn3ccsc3n2)c1)c1ccccc1 returned ALOX12 inhib inactive, p53ts 32C tox inconclusive, p53ts 39C kill 15.8µM and HPGD block inactive.
COCc1cc(C)nc2sc3c(=O)n(-c4cc(C)ccc4C)nnc3c12 was read as p53ts 32C tox inactive and p53ts 39C kill inactive.
Cn1c(=O)c2c(nc(N/N=C\c3ccccc3C(=O)O)n2C)n(C)c1=O was read as ALOX12 inhib inactive[11.4 µM], p53ts 32C tox inactive[9.22 µM], p53ts 39C kill inactive[9.22 µM] and HPGD block inactive.
CC(C)(C)C(=O)Cn1c(=O)n(CCCCCC(=O)NCc2ccccc2Cl)c(=O)c2sccc21 was read as p53ts 32C tox inactive and p53ts 39C kill inactive.
For Cc1ccc(CSc2nc3ccncc3n2Cc2nc(-c3ccccc3C)oc2C)cc1 the results were p53ts 32C tox 12.6µM and p53ts 39C kill 7.94µM.
Cc1ccc(C(=O)/C=C\Nc2ccc(C)c(C)c2)cc1 was read as ALOX12 inhib inactive and HPGD block inactive.
O=C(Cn1nc(-c2ccc(F)cc2)ccc1=O)Nc1ccc(C(=O)NC2CC2)cc1 was read as ALOX12 inhib inactive and HPGD block 28µM.
Screening CCN1CCN(c2cc(C)c3cc(NC(=O)c4cc(OC)cc(OC)c4)ccc3n2)CC1 returned p53ts 32C tox inconclusive and p53ts 39C kill 2.5µM.
Screening Cn1c(N)c(C(=O)COC(=O)Cn2cc(C(F)(F)F)ccc2=O)c(=O)n(C)c1=O returned ALOX12 inhib inactive, p53ts 32C tox inactive, p53ts 39C kill inactive and HPGD block 16µM.
For CCOCC(=O)Nc1ccc2c(c1)OCCO2 the results were ALOX12 inhib inactive, p53ts 32C tox inactive, p53ts 39C kill inactive and HPGD block 14µM.
`CCNc1ncc2nc(-c3ccc(Cl)cc3)c(=O)n(CCC#N)c2n1` gave p53ts 32C tox inactive and p53ts 39C kill inactive.
For CCc1nnc(NC(=O)CSc2nc(-c3ccc(OC)cc3)ns2)s1 the results were ALOX12 inhib inactive, p53ts 32C tox inactive, p53ts 39C kill inactive and HPGD block inactive.
`COCCNC(=O)c1ccc2c(c1)nc(C)n2-c1cc(OC)c(OC)c(OC)c1` gave ALOX12 inhib inactive and HPGD block 14µM.
COc1cccc(-n2c(=O)c3sc4ccccc4c3n(CC(=O)Nc3ccccc3OC)c2=O)c1 was read as p53ts 32C tox inactive and p53ts 39C kill 10µM.
CCc1nnc(NS(=O)(=O)c2ccc(NC(=S)NC(=O)c3ccccc3)cc2)s1 was read as ALOX12 inhib inconclusive and HPGD block inactive.
CN1CCc2nc(N)nc(-c3nc(N)nc4c3CN(C)CC4)c2C1 was read as ALOX12 inhib inactive[11.4 µM], p53ts 32C tox inactive[9.22 µM], p53ts 39C kill inactive[9.22 µM] and HPGD block inactive.
`COc1ccccc1CNC(=O)c1c[nH]c2ccc(S(=O)(=O)Nc3cc(C)cc(C)c3)cc2c1=O` gave p53ts 32C tox inactive and p53ts 39C kill inactive.
